# Tau fibril ThT: blocks human tau fibril formation measured by thioflavin T. Potency, µM (titrated, usually from 57.4 µM), for inactives: at the highest dose activity, negative = inhibition, most hits filed as inhibitors. recombinant tau K18 P301L, heparin-induced fibrillization, ThT fluorescence. P10636. 2.1% of 270,000 active; further: potency means the concentration at half of the fitted maximal effect; nearly all actives have a fitted effect of over 55% in size
# Target sequence (P10636 561-689 P618L limits assumed): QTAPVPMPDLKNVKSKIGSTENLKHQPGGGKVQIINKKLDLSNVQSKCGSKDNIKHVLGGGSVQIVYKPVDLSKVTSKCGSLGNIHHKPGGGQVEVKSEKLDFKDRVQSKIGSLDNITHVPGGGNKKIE
#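 Fibril formation assay: tau K18 P301L at 15 uM with trace Alexa 594 label, heparin inducer 20 uM, pH 7 sodium acetate buffer, 37 C for 6 hr; endpoint ThT signal.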
# Tau fluor counter: counter-screen for tau fibril formation inhibitors | Potency, µM (top dose mostly 57.7 µM), inactives show at the top dose activity change, negative = decrease | tau K18 P301L Alexa594 fluorescence, heparin fibrillization | 0.93% of 280,000 active; further: potency means the concentration at half of the fitted maximal effect; nearly all actives have a fitted effect of over 55% in size
#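 Human tau K18 P301L (15 uM unlabeled, 0.24 uM Alexa 594-labeled) in 100 mM sodium acetate pH 7 with 20 uM heparin, 6 hr at 37 C. ThT 30 uM added, 1 hr ambient; Alexa 594 FP and total fluorescence read at 555/632 nm.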
# Sfp PPTase inh: inhibitors of Bacillus subtilis Sfp phosphopantetheinyl transferase; Q9F4F7; Biochemical Sfp PPTase activity, qHTS; Potency, µM, inactives show largest response in the series, negative = inhibition, most hits filed as inhibitors; 3.5% of 310,000 active;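 further: the enzyme is Sfp with the accession as filed and its product quenches rhodamine fluorescence; potency means the concentration at half of the fitted maximal effect; 0% = enzyme reaction without inhibitor and -100% = no enzyme wells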
#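 With Hepes-Na pH 7.6 buffer containing 10 mM MgCl2, Sfp (15 nM) modified BHQ-2-YbbR (12.5 uM) using rhodamine-CoA (5 uM). Two reads 30 minutes apart at 525/598 nm yielded each well's rate.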
# Tau fibril FP: blocks human tau fibril formation measured by polarization; Potency, µM (titrated, usually from 57.7 µM), without a hit: top-dose activity, negative = inhibition, usual class: inhibitors; P10636; K18 P301L tau heparin fibrillization, Alexa594 FP, 6 h; 0.39% of 280,000 active; further: potency means the concentration at half of the fitted maximal effect; nearly all actives have a fitted effect of over 55% in size
#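 Heparin (20 uM) drove fibril formation of recombinant tau K18 P301L, 15 uM unlabeled with 0.24 uM Alexa 594 label, for 6 hr at 37 C in 100 mM sodium acetate pH 7. Fluorescence polarization (555/632 nm) read 1 hr after 30 uM ThT.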
# Coupling enz: coupling enzyme interference in Giardia aldolase counter-screen. coupling enzyme system counterscreen, AmpLite Red fluorescence. activity change, negative = inhibition, % at 58.2 µM, hits read low. 0.67% of 290,000 active. AID 2472; in the data active means activity change below about -30%
#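 Final compound at 57.5 uM, incubated 10 min at RT with coupling enzyme reagent (glyceraldehyde-3-phosphate), then 20 min with substrate and AmpLite Red detection. Fluorescence read at 525/598 nm; tests interference with the coupling assay, not aldolase inhibition.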
# G9a inh: G9a (human) methyltransferase inhibition. AID 504332. Q96KQ7. 8.8% of 350,000 active. Potency, µM (series often up to 102 µM), without a hit: at the top dose activity, negative = inhibition, hits mostly inhibitors. G9a H3K9 monomethylation, AlphaScreen, 2 h; further: potency means the concentration at half of the fitted maximal effect; nearly all actives have a fitted effect of over 75% in size
# Target sequence (Q96KQ7 913-1193 limits assumed): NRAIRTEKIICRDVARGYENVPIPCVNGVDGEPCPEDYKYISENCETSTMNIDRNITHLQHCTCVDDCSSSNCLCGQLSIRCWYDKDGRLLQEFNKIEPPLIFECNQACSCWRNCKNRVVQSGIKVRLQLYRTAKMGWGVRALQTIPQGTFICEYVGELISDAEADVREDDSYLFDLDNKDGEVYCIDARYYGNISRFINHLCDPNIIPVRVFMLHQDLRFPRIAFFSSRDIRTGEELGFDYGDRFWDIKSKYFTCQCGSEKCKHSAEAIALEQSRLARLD
#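 AlphaScreen detection with an anti-monomethyl H3K9 antibody quantified product after a 2 h room-temperature reaction containing 500 nM biotinylated H3K9 peptide, 20 µM SAM and 20 nM enzyme, which had been preincubated 15 min with compound.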
# Active calls of the source: *; ? = inconclusive; / = no result shown; ! = a repeat was not active; [ ] = dose if it differs, or a comment. A selection: hits, their analogues and other compounds. The true share with any hit is near 11%. Unless noted, the call rests on the fitted dose curve; in most records, active means well fitted curve in the direction sought with a large enough effect; inconclusive means small, poorly fitted or top-dose-only effect, or another doubt; inactive means no such curve, though single readings can be large; an effect the other way counts as inactive or inconclusive. Unless noted, on the % scale 0 is the no-effect control and ±100 the full control effect.
SMILES,Tau fibril ThT,Tau fluor counter,Sfp PPTase inh,Tau fibril FP,Coupling enz,G9a inh
Cc1cc(SCNC(=O)c2ccccc2)nc(C(C)C)n1,-15.9%,-2.6%,?,-11.2%,0.5,31.6µM*
Nc1nnc(CC(=O)N/N=C/c2cccc([N+](=O)[O-])c2)s1,-11.4%,-1.9%,50.1µM*,-3.2%,2.7,38.1%[12.7 µM]
CCOC(=O)CSC1=NC(=O)/C(=C/c2ccc(OC)cc2)S1,?,-5.1%,17.8µM*,-14.2%,4.5,7.08µM*
COc1ccc(CNc2ncc(-c3cccc([N+](=O)[O-])c3)n2C)c(OC)c1OC,/,/,-13.3%,/,-2.5,31.6µM*
CCCC1(C(=O)OCC)NC(c2ccc(OC)cc2OC)C2C(=O)N(c3ccccc3)C(=O)C21 (centres undefined),7.8%,2.3%,-15.1%,6.9%,0.6,13.3%[59 µM]
CCOc1ccc(CCNC(=O)C2CCCN(c3nnc(C)c4c(C)n(-c5ccccc5)nc34)C2)cc1 (centres undefined),?,3.5%,/,15.5%,/,-0.4%[59 µM]
c1ccc2c(c1)Oc1ccccc1S2,/,/,/,/,/,11.3%[0.501 µM]
O=C(CSc1nnc(CNC(=O)c2ccccc2F)o1)c1ccccc1,-6.7%,-9.0%,?,1.4%,-1.2,70.8µM*
CCCCn1c(=O)[nH]c(=O)c2c1nc(-c1ccc(-c3ccccc3Br)o1)n2CCOC,?,-5.6%,39.8µM*,-5.6%,-2.2,15.8µM*
COC(=O)C1CCN(C(=O)CCC2CCCCC2)CC1,-5.8%,-3.8%,4.8%,4.5%,1.5,7.08µM*
CC(=O)Oc1ccc(-c2csc(Nc3ccc(S(N)(=O)=O)cc3)n2)cc1,0.4%,12.2%[2.34 µM],8.6%,10.9%[2.34 µM],3.8,-34.2%
COC(=O)c1cc2oc3ccccc3c2n1CC(=O)Nc1ccc(Cl)cc1F,-13.8%,-23.5%,/,-3.4%,/,24.6%[59 µM]
COc1cc(/C=N/Nc2nnc3c(n2)[nH]c2ccccc23)ccc1O,0.708µM*,-23.9%,56.2µM*,6.4%,-0.2,?
CCNc1nc(C23CC4CC(CC(C4)C2)C3)cs1,?,-28.4%,2.9%,-1.9%,1.7,?
CN(C)NC(=S)NC(=O)C12CC3CC(CC(C3)C1)C2,1.9%,-4.2%,?,-3.3%,-2.2,-41.8%
COc1cc(CNCCC2CCOC(C)(C)C2)ccc1O (centres undefined),2.8%,-3.8%,?,-1.7%,-0.3,50.1µM*
CCn1c(SCC(=O)Nc2ccccc2)nc2c([nH]c3ccccc32)c1=O,-14.3%,-19.0%,/,-1.6%,/,9.2%[59 µM]
O=C(COC(=O)c1ccc(NS(=O)(=O)c2cccs2)cc1)NCc1ccco1,-13.9%,-8.6%,35.5µM*,-0.7%,3.5,?
Clc1ccccc1N=C1NN=C(c2cccs2)CS1,?,?,-5.6%,-9.2%,2.1,89.1µM*
O=C(Nc1cccc(CNCCc2c[nH]c3ccccc23)c1)c1ccccc1Cl,/,/,?,/,-1.8,28.2µM*
O=C(Nc1ccccc1)C1Cc2ccccc2CN1C(=O)c1ccco1 (centres undefined),-21.9%,-14.7%,?,-8.1%,-0.8,?
Cc1ccc(OCCCCn2cnc3ccccc32)cc1,-12.1%,-4.5%,39.8µM*,-0.3%,-8.3,?
CCOC(=O)C1CCCN(C2=NC(=O)/C(=C/c3ccc(OC)cc3OC)S2)C1 (centres undefined),/,/,44.7µM*,/,1.3,25.1µM*
COc1ccc(C2CC(c3ccccc3)=NN2C(=O)CN2CCN(Cc3ccccc3)CC2)cc1 (centres undefined),-15.0%,-12.2%,18.3%,-5.7%,0.2,?
Cc1nn(Cc2ccc(Cl)c(Cl)c2)c(C)c1NC(=O)c1cc(-c2ccc3c(c2)OCO3)on1,-2.4%,-11.2%,2.5%,1.5%,2.4,56.2µM*
SMILES,Tau fibril ThT,Tau fluor counter,Sfp PPTase inh,Tau fibril FP,Coupling enz,G9a inh
Cc1ccc(C(=O)NC2(C(F)(F)F)C(=O)Nc3c2c(=O)[nH]c(=O)n3CCc2ccccc2)cc1 (centres undefined),0.1%,0.8%,/,2.0%,/,-7.3%[59 µM]
Fc1ccc(C2Nc3cccc4cccc(c34)N2)cc1,/,/,?,/,-8.2,-36.8%[2.33 µM]
Cc1cccc(-n2c(C)cc(/C=N\NC(=O)c3ccco3)c2C)c1,?,-18.8%,6.6%,5.2%,0.2,44.7µM*
COc1ccc(N2CCN(c3cc(C)nc4ccc(OC)cc34)CC2)cc1,/,/,-13.0%,/,0.5,50.1µM*
COC(=O)c1sccc1NC(=O)c1cc(-c2ccc(C)cc2)nc2ccccc12,-14.2%,-14.4%,4.6%,-3.8%,0.3,/
CCN(CC)CCOc1nc(C)nc2c1oc1ccccc12,-4.5%,4.5%,4.0%,9.0%,-0.7,50.1µM*
COc1ccc(N2CCN(C(=O)CN(Cc3ccc(Cl)cc3)S(C)(=O)=O)CC2)cc1,-15.4%,-20.2%,4.8%,7.0%,0.0,79.4µM*
COC(=O)C(NS(=O)(=O)CCl)C(C)C (centres undefined),/,/,10.4%,/,2.1,/
Cn1c(=O)[nH]c(=O)c2c1nc(SCCC(=O)O)n2Cc1cccc(Br)c1,/,/,-5.1%,/,2.9,35.5µM*
C/C(=N\Nc1ccc(S(N)(=O)=O)cc1[N+](=O)[O-])c1ccccc1O,?,-15.8%,2.8%,1.6%,-0.8,4.6%[59 µM]
COc1ccc2[nH]cc(CCNc3cc(-c4ccccc4Cl)ncn3)c2c1,/,/,?,/,-2.2,3.5%[0.501 µM]
CCOc1ccc(S(=O)(=O)N2CCN(c3ccccc3)CC2)cc1C(N)=O,4.1%,-1.5%,/,-0.8%,/,30.3%[59 µM]
CC(C)C(NC(=O)OCc1ccccc1)C(=O)OCC(=O)NC1CC1 (centres undefined),0.4%,-0.3%,3.9%,2.7%,-0.3,5.2%
O=c1c(-c2cccc(F)c2)nc2cncnc2n1C1CC1,/,/,16.7%,/,2.3,3.5%[12.7 µM]

# Source: PubChem BioAssay
